Results on 39 molecules are retold here after ChEMBL document CHEMBL3988442, “University of Dundee, Small-Polar-MMV Screening Library” (2021).

The species named for the first assay is Homo sapiens. The assay is described as follows: To identify inhibition of the IFN signalling (Jak-Stat) pathway via expression of an eGFP reporter gene under the control of an IFN-stimulated response element (ISRE) containing MxA promoter. The assay is classed as functional. On the set-up: scale not given: direction of the effect not stated beside the values. Conditions: 30 µM. A general note: Reporter assays use an easily measured gene product as a stand-in for the process of interest.
Take `CCn1cc(Br)c(C(=O)NCc2cccnc2)n1`: the Percent Effect worked out at 3.08%.

Take `Cn1nc2c(cc1=O)CN(CCc1nc3ccccc3c(=O)[nH]1)CC2`: the Percent Effect was found to be 6.4%.

For the molecule `COc1cccc2c1OCC(CNC(=O)CSc1nc(N)n[nH]1)C2` (stereo not drawn), the Percent Effect was 4.85%.

Take `COCCCNC(=O)CN(C)C(=O)c1cc(C)ccc1N(C)C(C)C`: the Percent Effect was found to be 5.31%.

Regarding `c1ccc2sc(CN3CCCC3c3noc(C4CC4)n3)nc2c1` (stereo not drawn), the Percent Effect stood at 9.41%.

On to `COCCO[C@@H]1CCN(Cc2csc(C)n2)[C@H]1Cc1ccccc1`, for which the Percent Effect was determined as 8.8%.

With `C[C@@H]1CN(C(=O)c2ccsc2)C[C@]12CCN(c1ccsc1)C2=O`, the Percent Effect was 5.8%.

In the case of `CC(O)CC(C)(C)CNC(=O)NCc1cccc(-n2cncn2)c1` (stereo not drawn), the Percent Effect was -9.29%.

For the molecule `Cc1c(C(=O)NCC(C)C)nnn1-c1cccc2c1CCN(C)C2`, the Percent Effect came out at 18.4%.

`COc1ccc(CNCC(C)Oc2ccccn2)cc1Br` (stereo not drawn): the Percent Effect was 3.97%.

For the molecule `Cc1ccc(CN2CCc3ncc(CNS(C)(=O)=O)n3CC2)o1`, the Percent Effect was determined as 16.8%.

As to `Cc1nc(CN2CCCC(NCc3c(C)nc4sccn34)C2)no1` (stereo not drawn), the Percent Effect stood at 45.2%.

In the case of `Cc1cn2nc(N3CCCN(Cc4noc(C)n4)CC3)sc2n1`, the Percent Effect came to 0.85%.

On to `CC(NC(=O)NCCNc1cnccn1)c1cccs1` (stereo not drawn), for which the Percent Effect is -20.8%.

On to `CCOCC1CN(Cc2cccc(C#N)c2)Cc2nccn2C1` (stereo not drawn), for which the Percent Effect is -1.58%.

With `COc1ccc(OCc2nc(C(=O)N3CC[C@H](O)[C@@H](O)C3)co2)cc1`, the Percent Effect is -0.834%.

As to `O=C(CN1CCCC1Cn1cncn1)NCCc1c(F)cccc1F` (stereo not drawn), the Percent Effect was -5.35%.

`CN(C)c1ncnc2c1CCN(CC1CCOC1)CC2` (stereo not drawn): the Percent Effect is -8.93%.

Take `CC(C)N(CC(N)=O)Cc1csc(COc2ccc(F)cc2)n1`: the Percent Effect was 63.8%.

Regarding `Cc1nc(CN2CCCN(C(=O)c3ccccn3)CC2)oc1C`, the Percent Effect stood at 33%.

On to `O=C(c1cccnc1N1CCOCC1)N1CCCC1Cn1cccn1` (stereo not drawn), for which the Percent Effect is -15.5%.

As to `CCN(C(=O)CN(C)C(c1cccc(F)c1)c1ccccn1)C1CC1` (stereo not drawn), the Percent Effect was found to be 4.69%.

As to `Cc1nc(C2(NCC(=O)NCCc3cccs3)CCCC2)no1`, the Percent Effect was 6.74%.

For `CO[C@H]1CN(C(=O)c2ccccn2)[C@@H]2CCCO[C@H]12`, the Percent Effect was 0.992%.

Turning to `CCO[C@@H]1CO[C@@]2(CCCN(C(=O)c3ccc(OC)c(F)c3)C2)C1`, the Percent Effect was found to be 6.86%.

In the case of `CC(C)S(=O)(=O)c1nnc(CCNC(=O)OC(C)(C)C)o1`, the Percent Effect came to 17.5%.

As for `CCc1c(C(=O)NC2CCS(=O)(=O)C2)cnn1-c1ccc(F)cc1` (stereo not drawn), the Percent Effect is -14.4%.

For the molecule `CCn1nccc1CNC(=O)NC1CCCCC1`, the Percent Effect was 12%.

For the molecule `CN(Cc1ccsc1)C(=O)Nc1cccnc1N1CCCC1`, the Percent Effect is 6.49%.

Turning to `CCCC1(CO)CCCN(c2ncccc2F)C1` (stereo not drawn), the Percent Effect amounted to 10.4%.

`Cc1nc[nH]c1-c1nc2cc(S(=O)(=O)N3CCCC3)ccc2n1C`: the Percent Effect came to 24.3%.

Regarding `CCNC(=O)N(C)Cc1ccc(SC)c(OC)c1`, the Percent Effect is -1.36%.

For `COCC(=O)N1CCC(c2nc3ccc(-c4ccccc4)cn3n2)CC1`, the Percent Effect is 15.6%.

Take `CC(C(=O)NCc1ccnc(N2CCN(C)CC2)c1)n1cccn1` (stereo not drawn): the Percent Effect was 1.68%.

`CCc1c(C)nc2cc(C3CCN(Cc4ccccc4F)C3)nn2c1O` (stereo not drawn): the Percent Effect stood at 17%.

Take `O=C(COc1ccc(C(F)(F)F)cc1)NS(=O)(=O)c1cccnc1`: the Percent Effect was -6.19%.

Turning to `CN(C)S(=O)(=O)c1ccc(OCCNCCn2cccn2)cc1`, the Percent Effect stood at 11.8%.

Take `O=C(CN1CCCC(O)C1)NC(=O)NCc1cccs1` (stereo not drawn): the Percent Effect worked out at 15.4%.

In the case of `CCOc1ncccc1CNC(=O)N1CCCC1c1ccncc1` (stereo not drawn), the Percent Effect came to 12.2%.

A further assay addresses T1, Tyrosyl-tRNA synthetase, putative (Trypanosoma cruzi (strain CL Brener)) (UniProt Q4DSP6).
T1 sequence (whole entry): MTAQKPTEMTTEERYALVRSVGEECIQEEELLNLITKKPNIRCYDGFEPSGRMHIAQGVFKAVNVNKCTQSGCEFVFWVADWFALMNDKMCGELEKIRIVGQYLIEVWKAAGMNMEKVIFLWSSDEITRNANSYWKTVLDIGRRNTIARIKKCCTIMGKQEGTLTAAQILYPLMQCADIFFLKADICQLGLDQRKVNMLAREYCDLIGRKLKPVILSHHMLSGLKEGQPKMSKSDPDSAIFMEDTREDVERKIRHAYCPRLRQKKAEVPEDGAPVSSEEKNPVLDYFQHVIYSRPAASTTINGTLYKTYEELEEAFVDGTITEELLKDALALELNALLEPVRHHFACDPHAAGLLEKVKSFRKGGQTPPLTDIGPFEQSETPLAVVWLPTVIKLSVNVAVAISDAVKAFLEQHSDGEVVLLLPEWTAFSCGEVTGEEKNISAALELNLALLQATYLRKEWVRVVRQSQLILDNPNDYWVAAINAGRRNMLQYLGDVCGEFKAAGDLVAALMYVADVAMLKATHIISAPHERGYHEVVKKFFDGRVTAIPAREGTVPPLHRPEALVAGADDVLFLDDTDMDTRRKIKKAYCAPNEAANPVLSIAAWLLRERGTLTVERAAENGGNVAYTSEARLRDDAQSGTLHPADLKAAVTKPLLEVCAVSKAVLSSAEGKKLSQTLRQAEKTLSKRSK
The assay is described as follows: Trypanosoma cruzi tyrosyl tRNA synthetase (TcYRS) _High Tyrosine SOP. The class given is functional. More on the design: scale not given: in the data most compounds retested in dose-response had high values. Conditions: 30 µM.
As to `CCn1cc(Br)c(C(=O)NCc2cccnc2)n1`, the Percent Effect was determined as 7.53%.

As to `Cn1nc2c(cc1=O)CN(CCc1nc3ccccc3c(=O)[nH]1)CC2`, the Percent Effect is -1.07%.

With `COc1cccc2c1OCC(CNC(=O)CSc1nc(N)n[nH]1)C2` (stereo not drawn), the Percent Effect was 8.6%.

With `COCCCNC(=O)CN(C)C(=O)c1cc(C)ccc1N(C)C(C)C`, the Percent Effect worked out at 1.98%.

Regarding `c1ccc2sc(CN3CCCC3c3noc(C4CC4)n3)nc2c1` (stereo not drawn), the Percent Effect amounted to 8.91%.

For the molecule `COCCO[C@@H]1CCN(Cc2csc(C)n2)[C@H]1Cc1ccccc1`, the Percent Effect was 1.07%.

On to `C[C@@H]1CN(C(=O)c2ccsc2)C[C@]12CCN(c1ccsc1)C2=O`, for which the Percent Effect worked out at 5.32%.

Regarding `CC(O)CC(C)(C)CNC(=O)NCc1cccc(-n2cncn2)c1` (stereo not drawn), the Percent Effect was found to be 0%.

As to `Cc1c(C(=O)NCC(C)C)nnn1-c1cccc2c1CCN(C)C2`, the Percent Effect was found to be 5.32%.

As for `COc1ccc(CNCC(C)Oc2ccccn2)cc1Br` (stereo not drawn), the Percent Effect turned out to be 11.6%.

Take `Cc1ccc(CN2CCc3ncc(CNS(C)(=O)=O)n3CC2)o1`: the Percent Effect came to 7.29%.

As to `Cc1nc(CN2CCCC(NCc3c(C)nc4sccn34)C2)no1` (stereo not drawn), the Percent Effect was found to be 10.7%.

As for `Cc1cn2nc(N3CCCN(Cc4noc(C)n4)CC3)sc2n1`, the Percent Effect came out at 7.29%.

As for `CC(NC(=O)NCCNc1cnccn1)c1cccs1` (stereo not drawn), the Percent Effect was determined as 8.74%.

As to `CCOCC1CN(Cc2cccc(C#N)c2)Cc2nccn2C1` (stereo not drawn), the Percent Effect stood at 4.17%.

`COc1ccc(OCc2nc(C(=O)N3CC[C@H](O)[C@@H](O)C3)co2)cc1`: the Percent Effect was 6.88%.

As for `O=C(CN1CCCC1Cn1cncn1)NCCc1c(F)cccc1F` (stereo not drawn), the Percent Effect was determined as 5.42%.

`CN(C)c1ncnc2c1CCN(CC1CCOC1)CC2` (stereo not drawn): the Percent Effect stood at 3.24%.

With `CC(C)N(CC(N)=O)Cc1csc(COc2ccc(F)cc2)n1`, the Percent Effect turned out to be 5.42%.

Turning to `Cc1nc(CN2CCCN(C(=O)c3ccccn3)CC2)oc1C`, the Percent Effect stood at 2.86%.

Regarding `O=C(c1cccnc1N1CCOCC1)N1CCCC1Cn1cccn1` (stereo not drawn), the Percent Effect amounted to 3.81%.

With `CCN(C(=O)CN(C)C(c1cccc(F)c1)c1ccccn1)C1CC1` (stereo not drawn), the Percent Effect came out at 6.8%.

Take `Cc1nc(C2(NCC(=O)NCCc3cccs3)CCCC2)no1`: the Percent Effect was found to be 2.13%.

For the molecule `CO[C@H]1CN(C(=O)c2ccccn2)[C@@H]2CCCO[C@H]12`, the Percent Effect amounted to 0%.

Consider `CCO[C@@H]1CO[C@@]2(CCCN(C(=O)c3ccc(OC)c(F)c3)C2)C1`, for which the Percent Effect was determined as 11.6%.

With `CC(C)S(=O)(=O)c1nnc(CCNC(=O)OC(C)(C)C)o1`, the Percent Effect is 3.17%.

With `CCc1c(C(=O)NC2CCS(=O)(=O)C2)cnn1-c1ccc(F)cc1` (stereo not drawn), the Percent Effect was found to be 7.39%.

In the case of `CCn1nccc1CNC(=O)NC1CCCCC1`, the Percent Effect was 1.07%.

On to `CN(Cc1ccsc1)C(=O)Nc1cccnc1N1CCCC1`, for which the Percent Effect is -1.48%.

Consider `CCCC1(CO)CCCN(c2ncccc2F)C1` (stereo not drawn), for which the Percent Effect is 5.82%.

As to `Cc1nc[nH]c1-c1nc2cc(S(=O)(=O)N3CCCC3)ccc2n1C`, the Percent Effect is 7.53%.

On to `CCNC(=O)N(C)Cc1ccc(SC)c(OC)c1`, for which the Percent Effect came to 7.92%.

As to `COCC(=O)N1CCC(c2nc3ccc(-c4ccccc4)cn3n2)CC1`, the Percent Effect amounted to 0%.

Regarding `CC(C(=O)NCc1ccnc(N2CCN(C)CC2)c1)n1cccn1` (stereo not drawn), the Percent Effect worked out at 0.49%.

Consider `CCc1c(C)nc2cc(C3CCN(Cc4ccccc4F)C3)nn2c1O` (stereo not drawn), for which the Percent Effect was 4.3%.

Take `O=C(COc1ccc(C(F)(F)F)cc1)NS(=O)(=O)c1cccnc1`: the Percent Effect is -1.47%.

With `CN(C)S(=O)(=O)c1ccc(OCCNCCn2cccn2)cc1`, the Percent Effect was -1.04%.

Turning to `O=C(CN1CCCC(O)C1)NC(=O)NCc1cccs1` (stereo not drawn), the Percent Effect worked out at 3.19%.

On to `CCOc1ncccc1CNC(=O)N1CCCC1c1ccncc1` (stereo not drawn), for which the Percent Effect amounted to 4.92%.
